In PubChem BioAssay (EPA / NIEHS):
Inconclusive results are not listed. The source made the active and inactive calls. The calls were made as follows: active = hit-call score of the fitted dose curve at least 0.9, where 1 is the maximum; inconclusive = response in the unintended direction; inactive = score below 0.9.

Columns and labels:
[1] = biological target: Cellular tumor antigen p53 (Homo sapiens) (UniProt P04637); assay: TOX21_p53_BLA_p2_ratio: Tox21 HCT-116 p53 Agonism Beta-lactamase Assay, Ratio, Phase 2 (AID 2283592)
Cellular tumor antigen p53 (Homo sapiens), sequence (P04637 whole entry, looked up): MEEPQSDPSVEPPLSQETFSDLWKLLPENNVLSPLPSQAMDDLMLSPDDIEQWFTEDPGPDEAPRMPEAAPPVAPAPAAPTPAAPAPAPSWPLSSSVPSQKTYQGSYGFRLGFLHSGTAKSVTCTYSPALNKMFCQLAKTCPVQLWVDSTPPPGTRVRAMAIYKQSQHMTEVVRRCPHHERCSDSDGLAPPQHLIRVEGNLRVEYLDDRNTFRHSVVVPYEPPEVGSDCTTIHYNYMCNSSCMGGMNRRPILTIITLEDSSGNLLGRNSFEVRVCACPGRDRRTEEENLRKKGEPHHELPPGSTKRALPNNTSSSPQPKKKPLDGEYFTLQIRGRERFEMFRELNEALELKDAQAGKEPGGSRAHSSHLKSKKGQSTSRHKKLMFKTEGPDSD
Summary of the method: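 Plated HCT116 p53-bla cells (4000/well) received compound after 5 h, then 16 h at 37C/5% CO2. CCF4-AM added, 2 h RT. Ratio of 460 to 530 nm emission taken as the p53 reporter signal.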

[2] = biological target: Cellular tumor antigen p53 (Homo sapiens) (UniProt P04637); assay: TOX21_p53_BLA_p3_ratio: Tox21 HCT-116 p53 Agonism Beta-lactamase Assay, Ratio, Phase 3 (AID 2283596)
Summary of the method: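 Cells were seeded at 4000/well, rested 5 h at 37C, then dosed with DMSO compound solutions (217-fold dilution) for 16 h. CCF4-AM substrate was loaded for 2 h at room temperature, and the 460/530 nm emission ratio was fitted for gain of signal versus DMSO.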

[3] = biological target: Cellular tumor antigen p53 (Homo sapiens) (UniProt P04637); assay: TOX21_p53_BLA_p5_ratio: Tox21 HCT-116 p53 Agonism Beta-lactamase Assay, Ratio, Phase 5 (AID 2283599)
Summary of the method: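 HCT-116 cells carrying a p53-inducible beta-lactamase reporter were seeded at 4000 cells/well and dosed after 5 h with compound in DMSO (217-fold dilution). After 16 h at 37C, CCF4-AM substrate was added for 2 h, and the 460/530 nm emission ratio was scored as gain-of-signal versus DMSO.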

[4] = biological target: Cellular tumor antigen p53 (Homo sapiens) (UniProt P04637); assay: TOX21_p53_BLA_p4_ratio: Tox21 HCT-116 p53 Agonism Beta-lactamase Assay, Ratio, Phase 4 (AID 2283601)
Summary of the method: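 HCT116 cells carrying an inducible beta-lactamase reporter were plated at 4000 cells/well, rested 5 h, then exposed to compounds in DMSO (217-fold dilution) for 16 h at 37C. CCF4-AM substrate was loaded 2 h at room temperature; 460/530 nm emission ratio scored gain-of-signal versus DMSO.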

[5] = biological target: PGR (gene 5241) (UniProt P06401); assay: TOX21_PR_BLA_Followup_Antagonist_ratio: Tox21 HEK293 Progesterone Receptor (PR) Antagonism Beta-lactamase Follow-Up Assay, Ratio (AID 2283934);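 also: PR-UAS-bla HEK293T cells stimulated with 1 nM R5020 agonist for 16 hr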
PGR (gene 5241), sequence (P06401 whole entry, looked up): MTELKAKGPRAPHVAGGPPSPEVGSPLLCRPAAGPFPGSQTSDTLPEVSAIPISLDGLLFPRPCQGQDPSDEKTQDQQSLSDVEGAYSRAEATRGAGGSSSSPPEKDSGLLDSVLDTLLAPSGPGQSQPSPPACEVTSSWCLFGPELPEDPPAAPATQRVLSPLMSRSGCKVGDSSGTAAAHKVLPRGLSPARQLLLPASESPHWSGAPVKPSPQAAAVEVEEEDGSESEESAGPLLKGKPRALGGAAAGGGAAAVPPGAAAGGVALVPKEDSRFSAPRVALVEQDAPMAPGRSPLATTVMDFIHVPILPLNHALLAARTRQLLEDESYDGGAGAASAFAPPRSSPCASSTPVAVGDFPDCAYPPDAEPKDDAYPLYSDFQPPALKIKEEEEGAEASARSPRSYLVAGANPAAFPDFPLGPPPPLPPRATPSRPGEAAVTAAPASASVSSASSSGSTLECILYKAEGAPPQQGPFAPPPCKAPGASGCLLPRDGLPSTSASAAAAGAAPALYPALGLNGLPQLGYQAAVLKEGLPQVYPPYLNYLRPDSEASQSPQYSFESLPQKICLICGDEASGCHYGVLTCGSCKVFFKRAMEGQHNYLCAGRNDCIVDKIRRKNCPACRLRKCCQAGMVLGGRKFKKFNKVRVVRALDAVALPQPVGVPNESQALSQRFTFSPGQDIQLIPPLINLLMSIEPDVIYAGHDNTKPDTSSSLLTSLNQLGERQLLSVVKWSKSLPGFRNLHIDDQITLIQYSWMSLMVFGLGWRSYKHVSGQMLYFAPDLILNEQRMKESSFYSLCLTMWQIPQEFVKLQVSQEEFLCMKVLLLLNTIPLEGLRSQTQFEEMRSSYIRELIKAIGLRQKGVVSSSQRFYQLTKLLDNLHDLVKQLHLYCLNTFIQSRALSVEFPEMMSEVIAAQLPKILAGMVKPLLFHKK
Summary of the method: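 Readout is the blue/green (ch2/ch1) substrate cleavage ratio after 2 hours at room temperature, following 16 hr co-treatment of PR-bla HEK293T cells with compound and 1nM promegestone. Multiplexed CellTiter-Glo viability flags cytotoxicity; DMSO baseline.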

[6] = TOX21_PR_BLA_Followup_Agonist_viability: Viability Assessment in the Tox21 HEK293 Progesterone Receptor (PR) Agonism Beta-lactamase Follow-Up Assay (AID 2283935);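 also: signal loss means lower viability so actives are cytotoxic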
Summary of the method: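 Run multiplexed with the beta-lactamase FRET read, this endpoint measures ATP by CellTiter-Glo luminescence (30 min, room temperature). PR-UAS-bla HEK293T cells received compound 6 hr after plating and were then incubated 16 hr at 37C in 2% stripped serum.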

[7] = biological target: PGR (gene 5241) (UniProt P06401); assay: TOX21_PR_LUC_Followup_Antagonist: Tox21 HEK293 Progesterone Receptor (PR) Antagonism Luciferase Follow-Up Assay (AID 2283938);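 also: curve fitted upward as signal gain over DMSO baseline despite antagonist label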
Summary of the method: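 Cells are grown 5 days in charcoal-stripped-FBS assay medium, plated, left 5 h, then dosed with compound and incubated 16 h. ONE-Glo reagent is added and luminescence read after 30 min.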

[8] = TOX21_p53_BLA_p5_viability: Viability Assessment in the Tox21 HCT-116 p53 Agonism Beta-lactamase Assay, Phase 5 (AID 2283600)
Summary of the method: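 Workflow: seed 4000 cells per well, wait 5 h, add compounds (DMSO, 217-fold dilution), incubate 16 h, load CCF4-AM 2 h, add CellTiter-Glo, read luminescence after 30 min.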

Measured: AC50

CCN
inactive: [1] | [2] | [3] | [4]

OC(c1ccccc1)(c1ccccc1)C1CCNCC1
inactive: [1] | [2] | [3] | [4]

C[C@]12C=CC(=O)C=C1CC[C@@H]1[C@@H]2CC[C@@]2(C)[C@H]1CC[C@]2(C)O
not listed: [8]
inactive: all other assays above

CCOP(=O)(OCC)OP(=O)(OCC)OCC
inactive: [1] | [2] | [3] | [4]

CCCN
inactive: [1] | [2] | [3] | [8] | [4]

CCCC[N+]1(C)CCCC1
inactive: [1] | [2] | [3] | [4]

CSSC
inactive: [1] | [2] | [8]

CCS(=O)(=O)C(C)(C)S(=O)(=O)CC
inactive: [1] | [2] | [3] | [4]

CC(C)(Cl)[N+](=O)[O-]
inactive: [1] | [2] | [8] | [4]

CC=CCC#N
inactive: [1] | [2] | [3] | [4]

CCCN(CCC)CCc1c[nH]c2ccccc12
inactive: [1] | [2] | [8] | [4]

S=C=NCc1ccccc1
inactive: [1] | [3] | [8] | [4]
active: [2] 42.9 µM

CC(=O)OO
inactive: [1] | [2] | [3] | [4]

O=C(Cl)C(Cl)Cl
inactive: [1] | [2] | [3] | [8] | [4]

O=C1OC(c2ccc(O)c(S(=O)(=O)O)c2)(c2ccc(O)c(S(=O)(=O)O)c2)c2c(Br)c(Br)c(Br)c(Br)c21
inactive: [1] | [2] | [8] | [4]

C=CCC1([C@H](C)CCC)C(=O)NC(=O)NC1=O
inactive: [1] | [2] | [3] | [8] | [4]
